Test results taken from PubChem BioAssay (NCATS).
Results filed as inconclusive are left out. Calls of active or inactive are those of the source. Calls follow the shape of the dose curve; as a rule, active = well fitted curve in the direction sought with a large enough effect; inconclusive = small, poorly fitted or top-dose-only effect, or another doubt; inactive = no such curve, though single readings can be large; an effect the other way counts as inactive or inconclusive.

Legend:
[1] = qHTS of pediatric cancer cell lines to identify multiple opportunities for drug repurposing: Primary screen for BT-37 cells (AID 1347094); conditions: BT-37 viability, CellTiter-Glo luminescence, 48 h; series mostly up to 57.3 µM; also: potency is read from the fitted curve at half-maximal effect
Procedure, shortened: (§1)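 Phenotypic viability qHTS, 48 h compound exposure, CellTiter-Glo luminescence read-out; multi-concentration dosing so that potency and efficacy derive directly from the primary screen's curves.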

[2] = qHTS of pediatric cancer cell lines to identify multiple opportunities for drug repurposing: Primary screen for NB-EBc1 cells (AID 1347095); conditions: NB-EBc1 neuroblastoma viability, CellTiter-Glo luminescence, 48 h; series mostly up to 46 µM
Procedure, shortened: as §1

[3] = qHTS of pediatric cancer cell lines to identify multiple opportunities for drug repurposing: Primary screen for U-2 OS cells (AID 1347096); conditions: U-2 OS viability, CellTiter-Glo luminescence, 48 h; series mostly up to 46 µM; also: nearly all actives have a fitted effect of over 50% in size
Procedure, shortened: (§2)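 Cells (500-1,000/well) rested 5 h, then received compounds for 48 h; metabolically active cells were measured by CellTiter-Glo luminescence. Final concentrations spanned up to 46 µM (MIPE, 11-point) or 0.59 nM-46 µM (NPC, 8-point) in primary screens, 11-point in follow-ups.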

[4] = qHTS of pediatric cancer cell lines to identify multiple opportunities for drug repurposing: Primary screen for Saos-2 cells (AID 1347097); conditions: Saos-2 viability, CellTiter-Glo ATP luminescence, 48 h; series mostly up to 46 µM; also: nearly all actives have a fitted effect of over 40% in size; also: potency is read from the fitted curve at half-maximal effect
Procedure, shortened: as §1

[5] = qHTS of pediatric cancer cell lines to identify multiple opportunities for drug repurposing: Primary screen for SK-N-SH cells (AID 1347098); conditions: SK-N-SH viability, CellTiter-Glo luminescence, 48 h; series mostly up to 57 µM; also: nearly all actives have a fitted effect of over 65% in size; also: potency is read from the fitted curve at half-maximal effect
Procedure, shortened: as §2

[6] = qHTS of pediatric cancer cell lines to identify multiple opportunities for drug repurposing: Primary screen for NB1643 cells (AID 1347099); conditions: NB1643 neuroblastoma viability, CellTiter-Glo luminescence, 48 h; series mostly up to 46 µM; also: nearly all actives have a fitted effect of over 50% in size; also: potency is read from the fitted curve at half-maximal effect
Procedure, shortened: as §1

[7] = qHTS of pediatric cancer cell lines to identify multiple opportunities for drug repurposing: Primary screen for LAN-5 cells (AID 1347100); conditions: LAN-5 neuroblastoma viability, CellTiter-Glo luminescence, 48 h; series mostly up to 46 µM
Procedure, shortened: as §2

[8] = qHTS of pediatric cancer cell lines to identify multiple opportunities for drug repurposing: Primary screen for BT-12 cells (AID 1347101); conditions: BT-12 viability, CellTiter-Glo luminescence, 48 h; series mostly up to 57.3 µM; also: nearly all actives have a fitted effect of over 25% in size; also: potency is read from the fitted curve at half-maximal effect
Procedure, shortened: as §2

[9] = qHTS of pediatric cancer cell lines to identify multiple opportunities for drug repurposing: Primary screen for Rh18 cells (AID 1347102); conditions: Rh18 rhabdomyosarcoma viability, CellTiter-Glo luminescence, 48 h; series mostly up to 46 µM; also: nearly all actives have a fitted effect of over 65% in size; also: potency is read from the fitted curve at half-maximal effect
Procedure, shortened: as §2

[10] = qHTS of pediatric cancer cell lines to identify multiple opportunities for drug repurposing: Primary screen for OHS-50 cells (AID 1347103); conditions: OHS-50 osteosarcoma viability, CellTiter-Glo luminescence, 48 h; series mostly up to 57.3 µM; also: nearly all actives have a fitted effect of over 40% in size; also: potency is read from the fitted curve at half-maximal effect
Procedure, shortened: as §2

[11] = qHTS of pediatric cancer cell lines to identify multiple opportunities for drug repurposing: Primary screen for RD cells (AID 1347104); conditions: RD rhabdomyosarcoma viability, CellTiter-Glo luminescence, 48 h; series mostly up to 46 µM; also: nearly all actives have a fitted effect of over 55% in size; also: potency is read from the fitted curve at half-maximal effect
Procedure, shortened: as §1

[12] = qHTS of pediatric cancer cell lines to identify multiple opportunities for drug repurposing: Primary screen for control Hh wild type fibroblast cells (AID 1347106); conditions: Hh wild-type fibroblast viability, CellTiter-Glo luminescence, 48 h; series mostly up to 46 µM;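 also: a drop in luminescence marks cytotoxicity and a rise apparent proliferation; nearly all actives have a fitted effect of over 55% in size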
Procedure, shortened: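 Cells (500-1,000/well) in growth media were settled 5 h at 37 degrees C, then given compounds for 48 h. Viability was read as CellTiter-Glo luminescence. Primary runs used MIPE at 11 points (0.78 nM-46 µM) and NPC at 8 points (0.59 nM-46 µM); follow-ups used 11 points.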

[13] = qHTS of pediatric cancer cell lines to identify multiple opportunities for drug repurposing: Primary screen for Rh30 cells (AID 1347107); conditions: Rh30 rhabdomyosarcoma viability, CellTiter-Glo luminescence, 48 h; series mostly up to 46 µM; also: nearly all actives have a fitted effect of over 75% in size
Procedure, shortened: as §2

[14] = qHTS of pediatric cancer cell lines to identify multiple opportunities for drug repurposing: Primary screen for Rh41 cells (AID 1347108); conditions: Rh41 rhabdomyosarcoma viability, CellTiter-Glo luminescence, 48 h; series mostly up to 46 µM;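 also: luminescence drop marks cytotoxic hits; nearly all actives have a fitted effect of over 70% in size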
Procedure, shortened: as §1

[15] = qHTS of pediatric cancer cell lines to identify multiple opportunities for drug repurposing: Primary screen for MG 63 (6-TG R) cells (AID 1347105); conditions: MG 63 (6-TG R) viability, CellTiter-Glo, 48 h; series mostly up to 46 µM; also: nearly all actives have a fitted effect of over 50% in size; also: potency is read from the fitted curve at half-maximal effect
Procedure, shortened: as §1

[16] = qHTS of pediatric cancer cell lines to identify multiple opportunities for drug repurposing: Confirmatory screen for NB1643 cells (AID 1347109); conditions: NB1643 neuroblastoma cell viability; series mostly up to 45.9 µM; also: nearly all actives have a fitted effect of over 45% in size
Procedure, shortened: as §2

[17] = qHTS of pediatric cancer cell lines to identify multiple opportunities for drug repurposing: Confirmatory screen for A673 cells (AID 1347110); conditions: A673 Ewing sarcoma cell viability; series mostly up to 45.9 µM;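 also: cells exposed to compound for 48 h before the viability read; nearly all actives have a fitted effect of over 65% in size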
Procedure, shortened: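 Cells plated at 500-1,000/well were treated five hours later with multi-point dilutions up to 46 µM final. After two days, CellTiter-Glo was added and luminescence read.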

[18] = qHTS of pediatric cancer cell lines to identify multiple opportunities for drug repurposing: Confirmatory screen for BT-12 cells (AID 1347112); conditions: BT-12 rhabdoid tumor cells, viability; series mostly up to 45.9 µM; also: nearly all actives have a fitted effect of over 55% in size
Procedure, shortened: as §2

[19] = qHTS of pediatric cancer cell lines to identify multiple opportunities for drug repurposing: Confirmatory screen for SK-N-MC cells (AID 1347111); conditions: SK-N-MC cell viability;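 also: potency is read from the fitted curve at half-maximal effect; cells exposed to compound for 48 h before the readout; nearly all actives have a fitted effect of over 70% in size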
Procedure, shortened: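 Seed 500-1,000 cells/well; rest 5 h at 37 degrees C. Pin-transfer compounds, 11-point titration. Incubate 48 h. Add CellTiter-Glo, 15 min RT, read luminescence.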

Measured: Potency

CC(=O)OC(C)C[N+](C)(C)C (centres undefined)
not listed: [15] | [16] | [17] | [18] | [19]
inactive: all other assays above

COC(=O)C1=C(C)NC(C)=C(C(=O)OCCN(C)Cc2ccccc2)C1c1cccc([N+](=O)[O-])c1 (centres undefined)
active: [4] 29.9 µM | [5] 4.33 µM | [6] 21.1 µM | [10] 17.4 µM
inactive: [12] | [13]

COCCOC(=O)C1=C(C)NC(C)=C(C(=O)OC(C)C)C1c1cccc([N+](=O)[O-])c1 (centres undefined)
inactive: [3] | [5] | [6] | [12]
active: [9] 18.8 µM | [10] 24.6 µM

CCOC(=O)C1=C(C)NC(C)=C(C(=O)OC)C1c1cccc([N+](=O)[O-])c1 (centres undefined)
not listed: [4] | [10] | [15] | [16] | [17] | [18] | [19]
inactive: all other assays above

COCCCC/C(=N\OCCN)c1ccc(C(F)(F)F)cc1
inactive: [1] | [2] | [3] | [6] | [7] | [8] | [9] | [15] | [12] | [14]

COc1ccc2c(c1OC)C(=O)O[C@@H]2[C@H]1c2c(cc3c(c2OC)OCO3)CCN1C
inactive: [1] | [3] | [6] | [9] | [10] | [11] | [15] | [12] | [13] | [14]

CO[C@@]1(NC(=O)CSCC#N)C(=O)N2C(C(=O)O)=C(CSc3nnnn3C)CS[C@@H]21
not listed: [5] | [13] | [16] | [17] | [18] | [19]
inactive: all other assays above

Cc1nc2c([nH]1)c(=O)n(C)c(=O)n2Cc1ccco1
not listed: [11] | [16] | [17] | [18] | [19]
inactive: all other assays above

CCOC(=O)C1=C(C)NC(C)=C(C(=O)OC)C1c1cccc(Cl)c1Cl (centres undefined)
not listed: [5] | [8] | [10] | [13] | [16] | [17] | [18] | [19]
inactive: all other assays above

CCCCNc1c(C(=O)OCC)c(C)nc2c1cnn2CC
active: [4] 26.6 µM | [10] 34.7 µM
not listed: [5] | [7] | [16] | [17] | [18] | [19]
inactive: all other assays above

COC(=O)[C@@H](N)Cc1ccc(O)c(O)c1
not listed: [4] | [5] | [13] | [16] | [17] | [18] | [19]
inactive: all other assays above

O=C(CCCN1CCC(O)(c2cccc(C(F)(F)F)c2)CC1)c1ccc(F)cc1
inactive: [1] | [2] | [3] | [6] | [7] | [15] | [12] | [14]

CN1C[C@H](C(=O)N[C@]2(C)O[C@@]3(O)[C@@H]4CCCN4C(=O)[C@H](Cc4ccccc4)N3C2=O)C[C@@H]2c3cccc4[nH]cc(c34)C[C@H]21
active: [5] 30.7 µM
not listed: [4] | [8] | [9] | [10] | [19]
inactive: all other assays above

Cc1nc2sccn2c(=O)c1CCN1CCC(=C(c2ccc(F)cc2)c2ccc(F)cc2)CC1
active: [10] 27.6 µM
inactive: [1] | [3] | [6] | [7] | [9] | [15] | [12] | [13] | [14]

CN(C)CCCN1c2ccccc2Sc2ccc(C(F)(F)F)cc21
active: [8] 4.9 µM | [10] 24.6 µM | [19] 26.1 µM
inactive: [3] | [15] | [12] | [13] | [14]

Fc1ccc(C(c2ccc(F)cc2)N2CCN(C/C=C/c3ccccc3)CC2)cc1
active: [10] 17.4 µM
inactive: [6] | [9] | [15] | [12] | [13] | [14]

Cc1ccc(S(=O)(=O)NC(=O)NN2CCCCCC2)cc1
not listed: [5] | [16] | [17] | [18] | [19]
inactive: all other assays above

COCC(=O)O[C@]1(CCN(C)CCCc2nc3ccccc3[nH]2)CCc2cc(F)ccc2[C@@H]1C(C)C
inactive: [6] | [12]
active: [4] 26.6 µM | [5] 19.4 µM | [10] 21.9 µM | [11] 26.6 µM | [15] 21.1 µM

CNCCCN1c2ccccc2CCc2ccccc21
inactive: [3] | [4] | [6] | [7] | [12] | [13] | [14]
active: [10] 15.5 µM

CCCC(C(=O)OCCN(CC)CC)(c1ccccc1)c1ccccc1
active: [1] 30.9 µM | [4] 26.6 µM | [5] 19.4 µM | [10] 30.9 µM | [11] 29.9 µM
inactive: [7] | [12]
